In the supplement of paper PMC10981050:
Several values for one entry are separate records, joined by “and”; a condition that tells them apart may be missing. Equal entries are not always repeated. Structures can show the parent of a compound that is named as a salt.

What was measured:
Assay in all cases: cell viability relative to vehicle control; higher = less cytotoxic
Conditions in all cases: 10 µM
K562 = test system: K562
How it was run: (§1)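 CRISPR-edited mutant clones and isogenic wild-type clones from four leukaemia lines were screened against Selleck bioactive, kinase and epigenetic probe libraries, with identity-inconsistent compounds excluded. Each compound was acoustically dispensed at a single 10 µM dose into 384-well plates holding 2000 cells in 50 µL medium per well. After 48 h the supernatant was removed and CellTiter-Glo luminescence was read. Viability was expressed as percent of the on-plate vehicle control and analysed in Genedata Screener.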

MARIMO = test system: MARIMO
How it was run: as §1

MOLM14 = test system: MOLM14
How it was run: as §1

OCI-AML2 = test system: OCI-AML2
How it was run: as §1

| Structure (SMILES) | cell viability (K562; SRSF2 genotype: SRSF2 P95H/wt) | cell viability (K562; SRSF2 genotype: SRSF2 wt/wt) [%] | cell viability (MARIMO; SRSF2 genotype: SRSF2 P95H/wt) [%] | cell viability (MARIMO; SRSF2 genotype: SRSF2 wt/wt) [%] | cell viability (MOLM14; SRSF2 genotype: SRSF2 P95H/wt) [%] | cell viability (MOLM14; SRSF2 genotype: SRSF2 wt/wt) [%] | cell viability (OCI-AML2; SRSF2 genotype: P95H/wt) [%] | cell viability (OCI-AML2; SRSF2 genotype: wt/wt) [%] |
| --- | --- | --- | --- | --- | --- | --- | --- | --- |
| COc1ccc(CCNCC(O)COc2cccc(C)c2)cc1OC (stereo unspecified) [Bevantolol hydrochloride] | 92.7% and 89.9% | 88.2 | 82.8 | 93.4 | 90.6 | 91.2 | 81.8 | 84.8 |
| C[C@H]1C[C@H]2[C@@H]3C[C@H](F)C4=CC(=O)C=C[C@]4(C)[C@@]3(F)[C@@H](O)C[C@]2(C)[C@@]1(O)C(=O)CO [Diflorasone] | 101% and 99.2% | 105 | 109 | 113 | 92.1 | 98.9 | 92.7 | 120 |
| O=NO [Sodium Nitrite] | 107% and 104% | 95.9 | 99.9 | 99.4 | 96.4 | 101 | 97.8 | 99.5 |
| COc1cc2c(cc1OC)CC(=O)N(CCCN(C)C[C@H]1Cc3cc(OC)c(OC)cc31)CC2 [Ivabradine HCl (Procoralan)] | 97.8% and 97.4% | 93.7 | 97.4 | 109 | 99.6 | 106 | 95.8 | 107 |
| CC(C(=O)O)C(=O)O [Methylmalonate] | 102% | 100 | 98.2 | 110 | 97 | 103 | 90.5 | 107 |
| C[C@H]1CO[C@@H]2Cn3cc(C(=O)NCc4ccc(F)cc4F)c(=O)c(O)c3C(=O)N12 | 84.6% and 81.9% | 71.5 | 90.2 | 95.4 | 92.8 | 88.8 | 83.9 | 86.6 |
| CC(=O)C1=C(O)C=C2Oc3c(C(C)=O)c(O)c(C)c(O)c3C2(C)C1=O (single isomer, unassigned; (+)) [(+)-Usniacin (D-Usnic acid)] | 98.5% and 99.9% | 97.7 | 95.4 | 106 | 95 | 99 | 90.8 | 98.9 |
| Cc1ccc(Cl)c(Nc2ccccc2C(=O)O)c1Cl [Meclofenamate sodium] | 97.7% and 99.9% | 96.9 | 97.2 | 96.4 | 96.8 | 98.5 | 105 | 99.4 |
| COc1nc(C)nc(Cl)c1NC1=NCCN1 [Moxonidine] | 101% and 86.7% | 84.3 | 87.2 | 95.5 | 89.9 | 94.8 | 97.5 | 89.6 |
| COc1ccc(C2CNC(=O)C2)cc1OC1CCCC1 (stereo unspecified) [Rolipram] | 92.9% and 98% | 98.6 | 104 | 102 | 101 | 103 | 108 | 110 |
| CN(C)c1ccc2nc3c(C(=O)O)cc(=O)c(O)c-3oc2c1 [Gallocyanine] | 84.7% and 76.8% | 77.7 | 82.6 | 87.4 | 85.3 | 86.2 | 84 | 78.8 |
| O=C(O)CC1CC(c2ccccc2)=NO1 (stereo unspecified) | 108% and 104% | 103 | 97 | 110 | 97.4 | 99.7 | 89.5 | 95.5 |
| C[C@@H]1CC(=O)Nc2cccc(-c3ccc4c(c3)c(-c3cnn(C)c3)nn4C)c2N1 | 80.2% and 77.7% | 81.6 | 55.1 | 49.1 | 32.5 | 35.8 | 32.6 | 47.2 |
| C#Cc1cccc(Nc2ncnc3cc(OCCOC)c(OCCO)cc23)c1 [OSI-420 (Desmethyl Erlotinib)] | 43.5% and 54.3% | 44.4 | 53.9 | 49.5 | 32.1 | 29.9 | 30.6 | 37.5 |
| NS(=O)(=O)c1ccccc1 [Benzenesulfonamide] | 100% and 106% | 109 | 97.9 | 109 | 96.5 | 106 | 107 | 91.7 |
| COc1ccc(C(=O)C(=O)c2ccc(OC)cc2)cc1 | 104% and 97.9% | 104 | 95.5 | 105 | 100 | 106 | 94.5 | 90.8 |
| CN(C)C1CCN(C(=O)c2ccc(NC(=O)Nc3ccc(-c4nc(N5CCOCC5)nc(N5CCOCC5)n4)cc3)cc2)CC1 | 34.1% and 32.1% | 26.6 | 43.2 | 34.9 | 22.1 | 21.3 | 10.5 | 16.2 |
| Nc1nc(N)nc(-c2cc(Cl)ccc2Cl)n1 [Irsogladine] | 95.2% and 105% | 97.1 | 102 | 113 | 101 | 103 | 108 | 101 |
| CCNC1(C(N)=O)CCN(c2ncnc3c2nc(-c2ccccc2Cl)n3-c2ccc(Cl)cc2)CC1 | 79.4% and 80.8% | 79.1 | 83.1 | 101 | 78.2 | 84.3 | 88.2 | 93 |

| Structure (SMILES) | cell viability (K562; SRSF2 genotype: SRSF2 P95H/wt) | cell viability (K562; SRSF2 genotype: SRSF2 wt/wt) [%] | cell viability (MARIMO; SRSF2 genotype: SRSF2 P95H/wt) [%] | cell viability (MARIMO; SRSF2 genotype: SRSF2 wt/wt) [%] | cell viability (MOLM14; SRSF2 genotype: SRSF2 P95H/wt) [%] | cell viability (MOLM14; SRSF2 genotype: SRSF2 wt/wt) [%] | cell viability (OCI-AML2; SRSF2 genotype: P95H/wt) [%] | cell viability (OCI-AML2; SRSF2 genotype: wt/wt) [%] |
| --- | --- | --- | --- | --- | --- | --- | --- | --- |
| C[C@@]12C[C@@]3(O)O[C@@H](O1)[C@]1(COC(=O)c4ccccc4)[C@@H]3C[C@]12O[C@@H]1O[C@H](COC(=O)c2ccccc2)[C@@H](O)[C@H](O)[C@H]1O [Benzoylpaeoniflorin] | 99.7% and 101% | 93.4 | 96.2 | 96.7 | 104 | 97.8 | 93.9 | 102 |
| CN1CCN(CCOc2cc(OC3CCOCC3)c3c(Nc4c(Cl)ccc5c4OCO5)ncnc3c2)CC1 [Saracatinib (AZD0530)] | 7.73% and 16.1% | 9.65 | 97.1 | 107 | 50.3 | 55.9 | 73.4 | 63.4 |
| CC(NC(=O)C(Cc1ccccc1)NC(=O)OCc1ccccc1)C(=O)CF (stereo unspecified) | 102% and 101% | 96 | 92.9 | 111 | 94.3 | 101 | 98.8 | 94.9 |
| OC[C@@H](O)[C@@H](O[C@H]1O[C@H](CO)[C@@H](O)[C@H](O)[C@H]1O)[C@H](O)[C@@H](O)CO [Maltitol] | 98.2% and 88.7% | 98.6 | 99.6 | 105 | 99.6 | 99.9 | 96.8 | 107 |
| CNCc1cc(-c2ccccc2F)n(S(=O)(=O)c2cccnc2)c1 [Vonoprazan Fumarate (TAK-438)] | 94.5% and 98% | 94.2 | 85.5 | 89.8 | 93 | 91.3 | 97.1 | 85.7 |
| N[C@@H]1CCCCN(c2c(F)cc3c(=O)c(C(=O)O)cn(C4CC4)c3c2Cl)C1 [Besifloxacin HCl (Besivance)] | 97.5% and 91.4% | 99.9 | 99.3 | 96.6 | 97.6 | 98.3 | 121 | 95.6 |
| C/C=C(/C)C(=O)O[C@@H]1[C@H](OC(C)=O)c2c(ccc3ccc(=O)oc23)OC1(C)C [Praeruptorin A] | 96.7% and 95.2% | 100 | 89.8 | 101 | 89 | 94.8 | 97.4 | 104 |
| COc1ccc2c(c1)[C@]1(C[C@H]1c1ccc3c(/C=C/c4ccc(CN5C[C@@H](C)O[C@@H](C)C5)cc4)n[nH]c3c1)C(=O)N2 | 13.4% and 27.5% | 17.7 | 30.9 | 29.3 | 14.5 | 10.7 | 11.6 | 20.3 |
| CCn1c(=O)c2c(nc(/C=C/c3ccc(OC)c(OC)c3)n2C)n(CC)c1=O [Istradefylline (KW-6002)] | 90.7% and 83.8% | 85.1 | 81.1 | 95.3 | 96.5 | 97.6 | 117 | 92.4 |
| C1CNCCNCCNCCN1 [Cyclen] | 100% and 102% | 106 | 107 | 111 | 103 | 103 | 105 | 102 |
| O=C(Nc1ncc([N+](=O)[O-])s1)c1ccccc1O [Tizoxanide] | 82% and 82.9% | 88.8 | 90.3 | 94.2 | 96.9 | 100 | 91.2 | 96.1 |
| Clc1ccc(C(c2ccccc2Cl)C(Cl)Cl)cc1 (stereo unspecified) [Mitotane] | 91.2% and 89.1% | 87.6 | 83 | 106 | 90.8 | 84.8 | 93.7 | 107 |
| Cc1ncc(CCCN(C)C)cc1Nc1ncc2c(n1)-c1ccc(C(F)(F)F)cc1NC(=S)C2 | 46.2% and 57.9% | 54.3 | 49.5 | 44.5 | 18.3 | 8.47 | 16.3 | 21.1 |
| C=C1CCC[C@]2(C)C[C@@H]3OC(=O)C(C)=C3C[C@@H]12 [Atractylenolide II] | 107% and 105% | 99.7 | 96.8 | 102 | 101 | 106 | 103 | 106 |
| O=C(c1ccc(F)cc1)N1CCCC(c2nc(-c3ccc(F)cc3)no2)C1 (stereo unspecified) | 75.7% and 78.6% | 76.6 | 66 | 73.9 | 80.1 | 84.1 | 64.8 | 72.7 |
| COc1cc2nc(N3CCN(C(=O)C4COc5ccccc5O4)CC3)nc(N)c2cc1OC (stereo unspecified) [Doxazosin mesylate] | 94.7% and 100% | 95.9 | 105 | 101 | 92.2 | 105 | 92.7 | 96.5 |
| CC1OC(OC2C(OC3CCC4(C)C(CCC5(C)C4CC=C4C6CC(C)(C)CCC6(C(=O)OC6OC(COC7OC(CO)C(O)C(O)C7O)C(O)C(O)C6O)CCC45C)C3(C)CO)OCC(O)C2O)C(O)C(O)C1O (stereo unspecified) [Dipsacoside B] | 101% and 103% | 104 | 97.5 | 98.2 | 106 | 98.3 | 101 | 103 |
| N=C(N)NC(=O)c1nc(Cl)c(N)nc1N [Amiloride HCl] | 88.4% and 98.5% | 92.9 | 99.3 | 96.2 | 72.8 | 86.7 | 85.8 | 84.7 |
